40 compounds from PubChem BioAssay (EPA / NIEHS) can be followed below.

Activity calls are given as the source filed them. The calls were made as follows: active = hit-call score of the fitted dose curve at least 0.9, where 1 is the maximum; inactive = score below 0.9.

Read-out in the assay: Intercellular Adhesion Molecule 1 (ICAM1), ICAM1 (gene 3383)
As to the kind of experiment: BSK_3C_ICAM1: BioMAP Diversity Plus: 3C Assay for Intercellular Adhesion Molecule 1 (ICAM1) Biomarker Activity (AID 2283003). The settings on record: primary human endothelial cells (HUVEC); actives raise or lower the signal. The procedure: BSK_3C is a cell-based, multiplexed-readout assay that uses umbilical vein endothelium, a human vascular primary cell, with measurements taken at 24 hours after chemical dosing in a 96-well plate.BSK_3C_ICAM1 is an assay component measured in the BSK_3C assay. It measures ICAM-1 antibody related to regulation of gene expression using ELISA technology.Data from the assay component BSK_3C_ICAM1 was analyzed into 1 assay endpoint. This assay endpoint, BSK_3C_ICAM1, was analyzed with bidirectional fitting relative to DMSO as the negative control and baseline of activity. Using a type of binding reporter, gain or loss-of-signal activity can be used to understand changes in the signaling as they relate to the gene ICAM1. Furthermore, this assay endpoint can be referred to as a primary readout, because this assay has produced multiple assay endpoints where this one serves a signaling function. To generalize the intended target to other relatable targets, this assay endpoint is annotated to the cell adhesion molecules intended target family, where the subfamily is Immunoglobulin CAM.
The levels of cell surface (or secreted, indicated by the prefix "s") biomarker endpoints were measured by ELISA. Overt cytotoxicity to cells in confluent adherent cultures (all systems other than the BT system) was assessed by measuring total protein levels using sulforhodamine B (SRB) staining in parallel cultures at the time of biomarker measurements, indicated as SRB endpoints. For proliferation assays for adherent cell types, individual cell types are cultured at sub-confluence and relative cell numbers quantified by SRB staining at time points optimized for each system (48 h: 3C and CASM3C systems; 72 h: BT and HDF3CGF systems; 96 h: SAg system). SRB was performed by staining cells with 0.1% SRB after fixation with 10% TCA and reading wells at 560 nm.Viability and proliferation of PBMC (T cells) was quantified by Alamar Blue reduction for the SAg and BT systems. For PBMC viability (referred to as PBMC Cytotoxicity within the assay endpoint names), cells were plated (75,000/well in a 96-well plate) and then chemical samples added for 1 h before addition of activators, SEB and TSST-1 (20 ng/mL final concentration each). Cells were incubated for 90 h. Then, Alamar Blue (20 uL/well) (Invitrogen, Cat DAL1100) was added for 6 h, and the plates were read with a fluorescence microplate reader at 546/580 nm (excitation/emission). For PBMC proliferation, cells were plated and activated as above but incubated for only 16 h prior to addition of Alamar Blue. Plates were read after 6 h.
On to `O=C(Cl)C(F)(F)C(F)(F)C(F)(F)C(=O)Cl`, for which the result was inactive.

For `FC(F)=C(F)C(F)(F)C(F)(F)C(F)(F)C(F)(F)C(F)(F)C(F)(F)F`, the result was inactive. Same read-out and setting: for `c1ccc(C(O[C@@H]2CCCN(CCc3ccc4c(c3)OCO4)C2)c2ccccc2)cc1` the value was “inactive”. As to `c1ccc2c(c1)-c1cccc3c1c-2cc1ccccc13`, the result was inactive.

Take `OC[C@H]1O[C@@](CO)(O[C@H]2O[C@H](CO)[C@@H](O)[C@H](O)[C@H]2O)[C@@H](O)[C@@H]1O`: the result was inactive. What is called AC50 is the midpoint of the concentration-response curve, whichever way the signal moves. For the compound `CCc1ccc(O)c(C(C)(C)C)c1`, the AC50 was 31.5 µM (active).

Regarding `C[C@@H](Oc1ccc(CNC(=O)c2cccnc2Oc2ccc3c(c2)OCO3)c(F)c1)C(=O)O`, the outcome was inactive.

`Cc1cccc(O)c1C`: the result was inactive. The same measure, in the same setting: for `O=S(=O)(O)CCC(F)(F)C(F)(F)C(F)(F)C(F)(F)C(F)(F)C(F)(F)F` the value was “inactive”; for `FC(F)C(F)(F)COCC1CO1` (stereo not given), “inactive”; for `C[C@]12C=CC(=O)C=C1CC[C@H]1[C@@H]3C[C@@H](O)[C@](O)(C(=O)CO)[C@@]3(C)C[C@H](O)[C@@]12F`, “inactive”. Same read-out and setting: in the case of `CCc1cccc(CC)c1N` it was “inactive”; in that of `NCC(F)(F)C(F)(F)C(F)(F)C(F)(F)F`, “inactive”; in that of `NC(=O)NN=Cc1ccc([N+](=O)[O-])o1`, “inactive”.

For the compound `CCCCCCCCN(C)C`, the outcome was inactive. As for `O=S1(=O)CCCO1`, the outcome was inactive. The same measure, in the same setting: for `CCCCCCCCCC` the value was “inactive”; for `Cc1ncc([C@@H](CCCCCCc2ccc3c(n2)NCCC3)CC(=O)O)cn1`, “inactive”. The same measure, in the same setting: in the case of `COc1cc2c(c(OC)c1OC)-c1ccc(OC)c(=O)cc1[C@@H](NC(C)=O)CC2` it was “inactive”. As for `CC(C)CCCCCCOC(=O)C1CCCCC1C(=O)OCCCCCCC(C)C` (stereo not given), the outcome was inactive.

In the case of `CC[C@H](C)C(=O)O[C@H]1C[C@H](O)C=C2C=C[C@H](C)[C@H](CC[C@@H](O)C[C@@H](O)CC(=O)O)[C@H]21`, the result was inactive.

On to `C=CCc1cc(S(=O)(=O)c2ccc(O)c(CC=C)c2)ccc1O`, for which the half-maximal activity concentration (AC50) is 29.3 µM (active). Turning to `O=C(O)c1cccc(C(=O)O)c1`, the outcome was inactive. Still for that read-out and setting: for `CCCCOC(=O)c1ccccc1` the value was “inactive”; for `OCCC(F)(F)C(F)(F)C(F)(F)C(F)(F)F`, “inactive”; for `CCCCCOC(C)=O`, “inactive”. As to `CCN(CC)C(=S)SSC(=S)N(CC)CC`, the half-maximal activity concentration (AC50) was 34.9 µM (active). For the compound `CC(C)c1nnc2ccc(-c3ocnc3-c3cc(F)ccc3F)cn12`, the result was inactive.

For `O=S(=O)(O)c1ccc(N=Nc2c(O)ccc3cc(S(=O)(=O)O)ccc23)cc1`, the result was inactive.

As for `OC(O)(C(F)C(O)(O)C(F)(F)F)C(F)(F)F`, the result was inactive. Still for that read-out and setting: for `OCc1ccccc1` the value was “inactive”.

As to `C=CN1CCCC1=O`, the outcome was inactive. The same measure, in the same setting: for `FC(F)(F)COC(OCC(F)(F)F)OCC(F)(F)F` the value was “inactive”; for `CCCCC(CC)C(=O)OCCOCCOCCOC(=O)C(CC)CCCC` (stereo not given), “inactive”; for `Cc1nc(-c2ccccn2)ncc1C(=O)Nn1cc(C)c2cc(F)ccc21`, “inactive”.

Turning to `Cc1nccn1-c1ccc(Sc2cccc(C3(C(N)=O)CCOCC3)c2)cc1`, the outcome was inactive. Same read-out and setting: in the case of `O=C1CN(N=Cc2ccc([N+](=O)[O-])o2)C(=O)N1` it was “inactive”; in that of `OCCNCCO`, “inactive”. Same read-out and setting: for `O=C(O)c1cccc(C[C@@H]2COc3ccc(OCc4nc5cc(F)ccc5s4)cc3[C@@H]2O)c1` the value was “inactive”; for `CCCCN1C(=O)[C@@H]([C@H](O)C2CCCCC2)NC(=O)C12CCN(Cc1ccc(Oc3ccc(C(=O)O)cc3)cc1)CC2`, “inactive”.
